Assay outcomes as filed in PubChem BioAssay.
CtBP-E1A blk – blocks the CtBP interaction with E1A | AlphaScreen GST-E1A/His-CtBP binding, 1536-well; active compounds read low | actives 0.49% (n = 340,000) | activity change, % (test concentration not listed) | AID 651724; in the data active = activity change below about -65%; inconclusive = mostly about -30% to -63%; note: % is set by controls: 0 for no effect and ±100 for the full control effect
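AlphaScreen with 125 nM GST-E1A and 125 nM His-CtBP (5X stocks) in Tris pH 8.0, 300 mM NaCl, BSA, Tween 20, TCEP. Compounds preincubated 2 h at 37 deg C, then glutathione donor/nickel acceptor beads added for 1 h at 37 deg C in dark.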
JMJD2A Tudor inh – JMJD2A Tudor domain (human) inhibition; actives 4.4% (n = 390,000); Potency, µM (top dose mostly 114 µM), without a hit: at the top dose activity change, negative = inhibition, usual class: inhibitors; AID 504339; AlphaScreen JMJD2A-Tudor / H3K4me3 peptide binding; note: potency is the fitted concentration of half-maximal effect; % is set by controls: 0 for no effect and ±100 for the full control effect; nearly all actives have a fitted effect of over 50% in size
G9a block – G9a (human) methyltransferase inhibition; Q96KQ7; G9a H3K9 monomethylation, AlphaScreen, 2 h; Potency, µM (series often up to 102 µM), for the others: at the top dose activity, negative = inhibition, most hits filed as inhibitors; actives 8.8% (n = 350,000); AID 504332; note: potency is the fitted concentration of half-maximal effect; % is set by controls: 0 for no effect and ±100 for the full control effect; nearly all actives have a fitted effect of over 75% in size
Target sequence (Q96KQ7 913-1193 limits assumed): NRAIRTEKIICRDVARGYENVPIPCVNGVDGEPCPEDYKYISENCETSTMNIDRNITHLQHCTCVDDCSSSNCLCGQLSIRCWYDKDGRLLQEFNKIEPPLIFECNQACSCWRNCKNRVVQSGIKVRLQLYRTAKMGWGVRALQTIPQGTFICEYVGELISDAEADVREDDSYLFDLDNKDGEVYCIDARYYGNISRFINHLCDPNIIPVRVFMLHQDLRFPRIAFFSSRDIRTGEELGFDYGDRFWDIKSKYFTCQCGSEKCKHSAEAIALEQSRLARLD
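AlphaScreen detection with an anti-monomethyl H3K9 antibody quantified product after a 2 h room-temperature reaction containing 500 nM biotinylated H3K9 peptide, 20 µM SAM and 20 nM enzyme, which had been preincubated 15 min with compound.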
BAZ2B inh – blocks human BAZ2B; Q9UIF8; AlphaScreen BAZ2B-H3K14Ac peptide displacement; Potency, µM (series often up to 114 µM), without a hit: top-dose activity change, negative = inhibition, actives largely listed as inhibitors; actives 4.4% (n = 360,000); note: potency is the fitted concentration of half-maximal effect; % is set by controls: 0 for no effect and ±100 for the full control effect; nearly all actives have a fitted effect of over 60% in size
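Complex of BAZ2B and biotin-H3K14Ac (50 nM apiece) forms over 30 min at RT, then faces library compounds up to 110 uM for another 30 min; AlphaScreen beads added, 20 min dark incubation, luminescence read.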
HP1b chromo inh – HP1-beta chromodomain-methylated histone interaction inhibition. AlphaScreen HP1-beta / biotin-H3K9me3 peptide binding. Potency, µM (titrated, usually from 114 µM), for the others: at the top dose activity change, negative = inhibition, actives largely listed as inhibitors. actives 0.56% (n = 390,000). AID 540317; note: potency is the fitted concentration of half-maximal effect; nearly all actives have a fitted effect of over 70% in size
Target sequence (P83916 whole entry, looked up): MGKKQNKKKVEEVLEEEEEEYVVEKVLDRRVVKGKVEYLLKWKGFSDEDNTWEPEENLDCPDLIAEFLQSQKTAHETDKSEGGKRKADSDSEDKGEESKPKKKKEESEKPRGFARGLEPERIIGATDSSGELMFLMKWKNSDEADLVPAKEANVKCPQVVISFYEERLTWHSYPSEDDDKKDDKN
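Compound inhibition of the preformed complex between 50 nM HP1-beta and 50 nM biotinylated H3K9me3 peptide was read by AlphaScreen. Buffer was PBS pH 7.4 with 0.01% Tween-20. Incubations ran 30 min at room temperature, with 10 ug/mL donor/acceptor beads.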
Six1-Eya2 inh – inhibitors of human Six1/Eya2 interaction | Q15475+O00167 | activity change, % (test concentration not listed) | AlphaScreen GST-Six1/His-Eya2 binding, biochemical; active compounds read low | actives 0.56% (n = 360,000); in the data active = activity change below about -65%; inconclusive = mostly about -30% to -63%; note: % is set by controls: 0 for no effect and ±100 for the full control effect
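GST-Six1 + His-Eya2 (5X stock: 250/500 nM); Tris pH 8.0, 300 mM NaCl, 0.05% BSA, 0.02% Tween 20; GSH donor/Ni acceptor beads; 1 h 37 °C dark; AlphaScreen readout.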
An asterisk follows results filed as active; ? = inconclusive; · = no result shown; [ ] = dose if it differs, or a comment. A selection: hits, their analogues and other compounds. The true share with any hit is near 10%. Unless noted, calls come from the whole dose curve; as a rule, active = well fitted inhibition curve with a large enough effect; inconclusive = small, poorly fitted or top-dose-only effect; inactive = no such curve, though single readings can be large or run the other way.

SMILES	CtBP-E1A blk	JMJD2A Tudor inh	G9a block	BAZ2B inh	HP1b chromo inh	Six1-Eya2 inh
Cc1ccc(C(=O)Nc2ccc(N3CCN(S(C)(=O)=O)CC3)cc2)cc1	3	-6%	18%[12.7 µM]	6%	10%	5
O=C(O)c1cccc(N2C(=O)/C(=C/c3ccc([N+](=O)[O-])cc3)C=C2c2ccccc2)c1	·	25µM*	16µM*	40µM*	-26%	1
CCc1cccc(C)c1NC(=O)CN(C)S(=O)(=O)c1cccc2nsnc12	·	-13%	5%[59 µM]	·	20%	·
Cc1ccc(NC(=O)CN2CCOCC2)c(Br)c1	7	-5%	17%[0.501 µM]	6%	19%	2
CCOC(=O)CN(Cc1ccccc1)C(C(=O)NC1CCCCC1)c1ccc(C)cc1 (stereo unspecified)	·	-9%	15%[59 µM]	11%	21%	·
O=C(COc1ccccc1)N[C@@H]1c2ccccc2CC[C@@H]1O	4	1%	·	·	29%	-2
CCc1ccc(-c2cc(C)no2)cc1S(=O)(=O)N1CCN(c2ccccc2OC)CC1	-79*	-29%	13%	-27%	31%	?
O=C(Cn1cnc2cc([N+](=O)[O-])ccc2c1=O)N(Cc1ccccc1)C1CCS(=O)(=O)C1 (stereo unspecified)	0	-12%	?	7%	21%	-23
Cc1cc(C)c2sc(N(CCCN(C)C)C(=O)c3ccc(S(=O)(=O)N4CCCc5ccccc54)cc3)nc2c1	?	40µM*	45µM*	11µM*	-7%	?
Cc1ccc(C)c(-n2nnnc2SCC(=O)c2ccc3c(c2)NC(=O)CO3)c1	0	-15%[57.1 µM]	50µM*	?	39%	-7
CC(=O)C1=CCC(c2ccccc2)N(S(=O)(=O)c2cccc(C)c2)C1 (stereo unspecified)	4	·	·	·	·	-14
N[C@@H](C(=O)N[C@@H]1C(=O)N2C(C(=O)O)=C(Cl)CS[C@H]12)c1ccccc1	-22	25µM*	50µM*	32µM*	18%	1
COCCn1c(N2CCCC2)nc2c1c(=O)[nH]c(=O)n2C	5	1%	2%	-6%	21%	9
Cc1ccc(-n2nc(-c3cccnc3)cc2C(=O)N2CCOCC2)c(C)c1	-3	-24%	45µM*	-33%	1%	0
Cc1ccc(CCC(=O)Nc2ccc(CC(=O)O)cc2)o1	1	?	56µM*	-20%	-1%	3
NC(=O)C1CCN(C(=O)CCNS(=O)(=O)c2ccccc2F)CC1	1	0%	1%[12.7 µM]	-4%	28%	2
O=C(NC(=S)Nc1ccc2[nH]c(=O)[nH]c2c1)c1ccccc1F	-1	-13%	·	-4%	30%	-2
C=C[C@@H]1[C@@H](C)[C@H](C)C(=O)C([C@H](O)C(C)C)[C@@H]1C (stereo partly specified)	·	-14%	·	·	38%	·
COc1ccccc1NCC(=O)N/N=C/C=C/c1ccccc1	·	?	28µM*	?	-11%	-5
Cc1nn(C)cc1-c1n[nH]c(=S)n1-c1ccc(F)cc1	0	5.6µM*	10µM*	-20%	16%	8
Cc1cc(C)n2c(Nc3c(C)cccc3C)c(-c3ccccn3)nc2n1	?	·	·	·	·	-90*
CCOC(=O)/C(=C\c1cccnc1)C(=O)c1cc(C(C)=O)c(Nc2ccccc2)s1	-1	?	10µM*	56µM*	-11%	-9
CC1=CC(c2ccccc2)n2nc(NC(=O)CCC(=O)O)nc2N1 (stereo unspecified)	-5	?	?	?	-14%	-3
O=C1Nc2ccc(Br)cc2/C1=C/C(=O)c1ccc2c(c1)OCO2	·	?	10µM*	?	-13%	-2
CCCSc1nnc(-c2cccc(S(=O)(=O)N(C)C)c2)n1-c1cc(OC)ccc1OC	-3	-15%	4%[59 µM]	-3%	9%	-2
SMILES	CtBP-E1A blk	JMJD2A Tudor inh	G9a block	BAZ2B inh	HP1b chromo inh	Six1-Eya2 inh
Fc1ccccc1C1c2[nH]c3ccccc3c2CCN1Cc1cccn1-c1ncccn1 (stereo unspecified)	-22	?	·	32µM*	?	-20
CCOC(=O)N1CCC(N2CCN(S(=O)(=O)c3ccc4ccccc4c3)CC2)CC1	-23	0.89µM*	8.9µM*	?	?	-11
O=C(NCc1ccc2c(c1)OCO2)C(=O)NC1CCCCC1	2	50µM*	?	-3%	?	2
O=C(CSc1nnc(-c2cccnc2)s1)Nc1ccc(C(=O)O)cc1	0	-25%	14µM*	-12%	16%	1
O=C(O)/C=C/C(=O)Nc1ccccc1-c1ccccc1NC(=O)/C=C/C(=O)O	-23	79µM*	10µM*	-1%	33%	-20
COc1ccc(C2Nc3ccccc3C(=O)N2Cc2ccccc2)cc1COc1ccc(NC(=O)c2ccccc2)cc1 (stereo unspecified)	·	-26%	·	·	·	·
Cc1ccc(OC(C)C(=O)Nc2ccccc2C(=O)N2CCOCC2)cc1 (stereo unspecified)	1	-13%	20%	-1%	15%	-6
Cc1ccnc(NS(=O)(=O)c2ccc(N3C(=O)c4ccccc4C3=O)cc2)n1	13	-4%	15%[59 µM]	-10%	41%	19
CCOC(=O)c1c(NC(=O)c2ccc(Br)o2)sc(C)c1CC	40	77%	216%	90%	184%	46
Cc1csc(=O)n1CCC(=O)OCC(=O)c1ccc(Br)cc1	20	-18%	?	-33%	0%	0
CCN(CC)C1CC(=O)N(c2cccc(C)c2)C1=O (stereo unspecified)	·	·	11µM*	-1%	·	·
CN(C)c1ccc(C(CNC(=O)c2ccc(C(C)(C)C)cc2)N2CCOCC2)cc1 (stereo unspecified)	·	?	11µM*	35µM*	-10%	·
C[C@@H]1CN([C@H](C)CO)C(=O)CCCn2cc(nn2)CO[C@H]1CN(C)C(=O)c1ccccc1	-3	·	·	·	·	6
Cc1ccc(C(=O)N/C(=C\c2cccs2)C(=O)NCCCn2ccnc2)cc1	7	-17%	10%[59 µM]	-35%	23%	-9
O=C(Nc1ccc(-c2csnn2)cc1)C1CC1	-5	5%	26%	-13%	38%	0
COc1cccc(NC(=O)C(Sc2nnc(Nc3ccccc3C)s2)c2ccccc2)c1 (stereo unspecified)	-23	-16%	?	-4%	25%	-11
CCN(CC)c1ccc(/C=N/N=C(c2ccccc2)c2ccccc2)c(O)c1	?	?	?	?	-19%	-27
CC1CCN(c2cc(N)c(Cl)cc2[N+](=O)[O-])CC1	-3	?	50µM*	?	-17%	-8
Cc1ccccc1C(NC(=O)C1CCN(Cc2ccc(Oc3ccccc3)cc2)CC1)c1ccsc1 (stereo unspecified)	18	·	·	·	·	-20
C=CCNC(=S)Nc1sc2c(c1C(=O)OCC)CCN(C(=O)OCC)C2	-4	-27%	13µM*	14%	8%	1
